An excerpt weighted towards active compounds, which were near 14% of everything screened.
HCMV inh = human cytomegalovirus inhibition. HFF cells, HCMV-luciferase reporter, 72 h; stronger effect = lower value. activity change, negative = inhibition, % at 57.5 µM. 4.5% of 410,000 active. AID 1259415; in the data active means activity change below about -60%; inconclusive means no clear call, values can overlap the other calls; inactive means above about -39%
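Compounds were evaluated in HFFs infected with an HCMV luciferase reporter virus (MOI 1 PFU/cell). Luciferase in lysates collected 72 h post infection served as the replication measure.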
Sm TGR block = blocks Schistosoma mansoni thioredoxin glutathione reductase; 3% of 360,000 active; Potency, µM (titrated, usually from 114 µM), for inactives: at the top dose activity change, negative = inhibition, actives largely listed as inhibitors; Q962Y6; purified TGR, DTNB reduction, TNB absorbance 405 nm; further: potency means the concentration at half of the fitted maximal effect; nearly all actives have a fitted effect of over 60% in size
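Kinetic colorimetric format: TGR-catalysed, NADPH-driven DTNB reduction monitored via TNB absorbance. Enzyme dispensed at 20 nM; compound exposure 15 min at room temperature before reaction start.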
Pf growth 96h = inhibits malaria parasite growth, 96 h; P. falciparum luciferase reporter growth, 96 h; Potency, µM (series often up to 28.7 µM), inactives show at the top dose activity change, negative = inhibition, actives largely listed as inhibitors; 6.9% of 320,000 active; further: potency means the concentration at half of the fitted maximal effect
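Parasite growth measured via integrated firefly luciferase reporter in P. falciparum. Infected erythrocytes at 2% hematocrit, 0.05% parasitemia final were treated 96 hours at 37 C under 5% CO2, and luminescence was read.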
FBPA Giardia inh = inhibitors of Giardia lamblia fructose-1,6-bisphosphate aldolase | A8B2U2 | purified Giardia FBPA | Potency, µM (doses to about 59.6 µM), for inactives: at the highest dose activity, negative = inhibition, usual class: inhibitors | 0.71% of 290,000 active | AID 2451; further: potency means the concentration at half of the fitted maximal effect; nearly all actives have a fitted effect of over 55% in size
Target sequence (A8B2U2 whole entry, looked up): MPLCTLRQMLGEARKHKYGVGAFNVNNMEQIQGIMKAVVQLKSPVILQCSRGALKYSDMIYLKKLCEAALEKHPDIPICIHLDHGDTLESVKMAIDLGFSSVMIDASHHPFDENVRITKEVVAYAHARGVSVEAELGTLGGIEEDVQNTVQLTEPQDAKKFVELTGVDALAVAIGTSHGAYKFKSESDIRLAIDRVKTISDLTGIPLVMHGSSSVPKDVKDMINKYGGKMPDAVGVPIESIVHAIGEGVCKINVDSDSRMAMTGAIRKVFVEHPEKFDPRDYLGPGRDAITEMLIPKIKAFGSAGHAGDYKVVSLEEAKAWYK
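40 nM FBPA preincubated 10 min at RT with compound (up to 57.5 uM final), then substrate plus GAPDH/TPI/NAD/arsenate coupling and diaphorase/resazurin added. Fluorescence read after 20 min at RT, 525/598 nm.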
Pf growth 48h = inhibits P. falciparum growth in the first generation, 48 h; P. falciparum luciferase growth in erythrocytes, 48 h; Potency, µM (highest dose often 28.7 µM), for the others: at the highest dose activity change, negative = inhibition, actives largely listed as inhibitors; 5.9% of 310,000 active; further: potency means the concentration at half of the fitted maximal effect
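A one-generation exposure of luciferase-tagged malaria parasites in RPMI 1640/Albumax erythrocyte culture, 37 C and 5% CO2. Inhibition is inferred from decreased luminescence after adding detection reagent.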
An asterisk follows results filed as active; ? = inconclusive; nt = not tested or not shown; ! = repeats disagree; [ ] = dose if it differs, or a comment. Unless noted, the call rests on the fitted dose curve; in most records, active means well fitted curve in the direction sought with a large enough effect; inconclusive means small, poorly fitted or top-dose-only effect, or another doubt; inactive means no such curve, though single readings can be large; an effect the other way counts as inactive or inconclusive. On the % scale 0 is the no-effect control and ±100 the full control effect.

SMILES	HCMV inh	Sm TGR block	Pf growth 96h	FBPA Giardia inh	Pf growth 48h
Nc1cc(N)nc(SCC(=O)NC2CCCCCCC2)n1	-1	0%	10%	nt	0%
COc1ccc(CCNC(=O)C(=O)NCC2CCCO2)cc1 (stereo unspecified)	1	2%	4.1µM*	7%	19%
CCC(O)CNc1nc(SC)nc2sc3c(c12)CCN(C)C3 (stereo unspecified)	39	-3%	nt	-11%	nt
COC(=O)CC(=O)CC(NS(=O)(=O)c1ccc(C)cc1)c1ccccc1 (stereo unspecified)	63	nt	nt	nt	nt
COc1cccc(CNC(=O)CN2c3cccc4cccc(c34)S2(=O)=O)c1	-88*	-11%	5%	nt	0%
O=c1c2cc(NC(=S)NC3CCCC3)ccc2nc2n1CCCCC2	?	?	?	-1%	-10%
O=c1oc2ccccc2c(NC(c2ccccc2)c2ccccc2)c1[N+](=O)[O-]	-23	0%	163%	-3%	10µM*
CCCCCCC(O)(c1ccc(OC)cc1)C(CN1CCOCC1)c1ccccc1 (stereo unspecified)	-69*	-10%	10µM*	3%	1.9µM*
Cc1ccc(NC(=O)N(Cc2cn(C)c3ccccc23)C2CCCCC2)cc1C	-21	2%	nt	nt	nt
O=C(CCn1cnnn1)Nc1ccccc1F	1	0%	4.7µM*	4%	13%
CC1(C)CC(=O)C2=C(C1)N(Cc1ccco1)C(=O)C2(NC(=O)c1cccnc1)C(F)(F)F (stereo unspecified)	28	20µM*	21%	-1%	-30%
Cc1cccc(N=C2NC(=O)/C(=C/c3cccn3C)S2)c1C	?	?	-29%	-11%	-29%
CCN(CC)S(=O)(=O)c1ccc(C)c(NC(=O)CNc2cccc(S(=O)(=O)N3CCOCC3)c2)c1	-4	2%	?	nt	?
CC(=O)N1CCc2cc(C(=O)CN3CCCN(Cc4ccc(F)cc4)C3)ccc21	nt	45µM*	?	6%	nt
CCOc1ccc(C2=NNC(c3cccs3)=Nc3ccc(OC)cc32)cc1	22	-3%	-31%	-5%	12µM*
CCOC(=O)CC1(C)Sc2ccccc2N1S(=O)(=O)c1ccc(C)cc1 (stereo unspecified)	-20	nt	nt	nt	nt
Cc1cccc(C(=O)N2CCCC(CCC(=O)N3CCN(c4ccccn4)CC3)C2)c1 (stereo unspecified)	-39	4%	-1%	nt	-10%
COc1ccc(C(=O)Cc2ccc(OC)c(OC)c2)cc1	6	-2%	70%	-4%	nt
Cc1ccc(CNC(=O)C2CCN(S(=O)(=O)c3c(C)noc3/C=C/c3ccco3)CC2)cc1	-7	40µM*	6.6µM*	-5%	nt
Cc1ccc(-c2ccc([C@@H]3[C@@H](CO)N4C(=O)CN(C(=O)c5ccncc5)C[C@H]34)cc2)cc1	10	nt	nt	nt	nt
COc1cccc(CC2(CO)CCCN(Cc3ccc(CN4CCCCC4)s3)C2)c1 (stereo unspecified)	?	3%	?	0%	?
C[C@H](CO)NC(=O)c1nc[nH]c1C(=O)N[C@@H](C)c1ccccc1	2	nt	nt	nt	nt
COc1ccc(NC(=O)Cn2c(=O)n(-c3ccc(OC)c(OC)c3)c(=O)c3ccccc32)cc1	35	0%	nt	nt	nt
CCCC(c1nnnn1CS(=O)(=O)c1ccc(C)cc1)N1CCN(C2CCCC2)CC1 (stereo unspecified)	-3	2%	7%	?	?
COc1ccc(CNC(=O)CN2C(=O)NC(c3ccccc3)(c3ccccc3)C2=O)cc1OC	-17	nt	nt	nt	nt
SMILES	HCMV inh	Sm TGR block	Pf growth 96h	FBPA Giardia inh	Pf growth 48h
CC(C(=O)Nc1ccc(C(=O)O)cc1)N1C(=O)c2ccccc2C1=O (stereo unspecified)	13	15%	9%	-1%	-1%
CC(CN1CCCCC1)OC(=O)c1ccc(Cl)cc1 (stereo unspecified)	4	4%	?	-5%	10%
COc1ccc(N(C(=O)c2cc3ccccc3oc2=O)C2C=CS(=O)(=O)C2)c(OC)c1 (stereo unspecified)	-61*	0%	-7%	-1%	-12%
O=C(NNC(=O)c1ccncc1)c1ccccc1	-11	-8%	?	6%	11%[0.00184 µM]
C[C@@H]1CN([C@H](C)CO)S(=O)(=O)c2ccc(C#CCN(C)C)cc2O[C@@H]1CN(C)Cc1ccccc1F	-8	nt	nt	nt	nt
CCOC(=O)c1c(C)oc2ccc(N(C(=O)c3ccncc3)S(=O)(=O)c3ccc(F)cc3)cc12	-5	-19%	nt	nt	nt
O=C(COC(=O)C1CC(=O)N(Cc2ccco2)C1)Nc1nc(-c2ccc(F)cc2)cs1 (stereo unspecified)	3	nt	nt	nt	nt
COCCN=C1Sc2nc3c(C)cccc3cc2CN1Cc1ccco1	3	0%	-5%	-5%	8.3µM*
COC(=O)c1nccnc1C(=O)Nc1ccccc1N1CCOCC1	18	0%	42%	nt	71%
CCCNC(=O)C[C@H]1CC[C@@H]2[C@H](COC[C@@H](O)CN2C(=O)c2ccccn2)O1	24	nt	nt	nt	nt
Cc1ccc(S(=O)(=O)N(C)c2c(C)ccc(S(=O)(=O)N3CCN(C=O)CC3)c2C)cc1	-90*	-3%	47%	9%	-29%
CCOC(=O)C1=C(C)N=c2s/c(=C/c3ccc(OCC(=O)O)cc3)c(=O)n2C1c1ccc(F)cc1 (stereo unspecified)	-21	-13%	?	-3%	3.3µM*
COc1ccc(-c2nsc(SCC(=O)Nc3cc(C)on3)n2)cc1	20	?	?	7%	5.9µM*
COc1ccc(-c2[nH]ncc2CNCCCSC)cc1F	-21	-12%	5.2µM*	4%	-3%
C=C(CCC(=O)c1ccccc1)C(=O)c1ccccc1	-81*	45µM*	-15%	5%	4%
COc1ccc(Cn2c(SCC(=O)N3CCN(c4ccc(F)cc4)CC3)nc3ccccc32)cc1	-67*	-1%	nt	nt	nt
COc1ccc(Cl)cc1NC(=O)CSC1=Nc2ccccc2C2=NC(CC(=O)NCc3ccc4c(c3)OCO4)C(=O)N12 (stereo unspecified)	15	-1%	nt	nt	nt
Cc1cc(OCC(=O)C(C)(C)C)c2c(-c3ccccc3)cc(=O)oc2c1	2	13%	-21%	9%	11%[0.00184 µM]
O=C(CNC(=O)c1ccc(Cl)cc1)OCCCOC(=O)CNC(=O)c1ccc(Cl)cc1	-5	-1%	-9%	-19%	13%
COC(=O)C1=C(N)Oc2cc(C)n(CCCn3ccnc3)c(=O)c2C1c1cccc(Cl)c1 (stereo unspecified)	40	4%	nt	8%	5.9µM*
COc1ccccc1NC(=O)N1c2ccc(F)cc2CCC1C (stereo unspecified)	-5	-26%	4.7µM*	?	-16%
CCN(CC)CCNC(=O)C1(O)c2cc(Br)ccc2NC(=O)N1c1ccccc1 (stereo unspecified)	1	3%	2.6µM*	8%	-3%[0.00184 µM]
Cc1ccc(CS(=O)Cc2ccc(C(=O)NCCc3ccccc3)o2)cc1 (stereo unspecified)	-29	-24%	-10%	nt	-2%
Cc1cccc(NC(=O)CCn2cnnn2)c1	23	89µM*!	-22%	1%	7%
CN(CC(=O)Nc1c(Cl)cccc1Cl)C(=O)C1CSC2(C)CCC(=O)N12 (stereo unspecified)	0	3%	-17%	nt	2%
COc1ccc(-c2cn(-c3ccccc3)c3[n+]2CCS3)cc1	-100*	-1%	0.1µM*	2%	0.93µM*
CS(=O)(=O)n1nc(OC(=O)c2cc(Br)ccc2Cl)cc1N	19	5µM*	-33%[5.75 µM]	9%	-8%

From PubChem
